# High-throughput results: PubChem BioAssay, National Center for Advancing Translational Sciences (NCATS)
# Compounds with a hit are over-represented: about 2.1% of the library has one in this group of screens.
# TDP43 rescue = qHTS of TDP-43 Inhibitors | hit rate 1.8% among 410,000 | TDP-43 expressing yeast growth rescue, BacTiter-Glo, 24 h | Potency, µM (highest dose often 46.1 µM), for inactives: top-dose growth rescue (activation), most hits filed as activators; further: % of control where 0% means no effect; nearly all actives have a fitted effect of over 50% in size
#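 Growth rescue of TDP-43-toxic yeast measured as ATP luminescence (BacTiter-Glo). Cells grown to mid-log in raffinose, induced in galactose at OD600=0.02, exposed to compound 24 hr at 30 deg C.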
# FUS suppressor = qHTS for Suppressors of FUS Proteinopathy: Primary screen using FUS-linked yeast assay | Potency, µM (titrated, usually from 76.6 µM), hits mostly activators | AID 1347120, 2019 | S. cerevisiae FUS-expressing, growth rescue, OD600, 24 h | hit rate 0.24% among 390,000;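 further: plate controls were DMSO vehicle for no effect and reference control for full effect; nearly all actives have a fitted effect of over 55% in size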
#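 Compound concentration series was pinned onto galactose-induced FUS-expressing yeast seeded at OD 0.005. Plates sat 24hr at 30C; absorbance at 600 nm gave growth. DMSO served as background control.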
# aSyn rescue = qHTS of alpha-syn Inhibitors; Yeast expressing alpha-synuclein, growth rescue, BacTiter-Glo, 24 h; Potency, µM (titrated, usually from 46.1 µM), without a hit: top-dose growth rescue (activation), usual class: activators; hit rate 0.14% among 370,000; further: % of control where 0% means no effect; nearly all actives have a fitted effect of over 65% in size
#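 Screening used galactose-induced yeast with toxic alpha-synuclein levels, exposed to compound for 24 hr at 30 deg C. Cell growth, read with BacTiter-Glo luminescence, gave the measured signal.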
# Abeta rescue = qHTS for compounds that reverse cellular toxicity of Amyloid beta (A-beta) peptide in yeast: Primary Screen. yeast expressing A-beta42, growth rescue, OD600, 48 h; response scale: 0% DMSO, 100% iron-clioquinol control. Potency, µM (titrated, usually from 46.1 µM), hits mostly activators. hit rate 0.063% among 410,000; further: nearly all actives have a fitted effect of over 55% in size
#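 Growth rescue measured by 600 nm absorbance after 48 h yeast culture at 30 C with compound. Values normalized between DMSO and an equimolar ferric chloride plus clioquinol control.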
# An asterisk follows results filed as active; i = inactive; ? = inconclusive; . = no result given; [ ] = remark or other dose. The call rests on the fitted dose curve; in most records, active means well fitted curve in the direction sought with a large enough effect; inconclusive means small, poorly fitted or top-dose-only effect, or another doubt; inactive means no such curve, though single readings can be large; an effect the other way counts as inactive or inconclusive. Potency means the concentration at half of the fitted maximal effect.
SMILES,TDP43 rescue,FUS suppressor,aSyn rescue,Abeta rescue
CSc1ccccc1NC(=O)N1CCCC(C(=O)c2ccc3c(c2)OCO3)C1 (stereo not given),16µM*,i,-4%,i
CC(=O)c1ccc(NC(=O)c2c(C)nn(-c3ccccc3)c2Cl)cc1,11µM*,i,8%,i
Cc1c(NC(=O)/C(C#N)=C/c2ccc(-c3ccc(Cl)cc3)o2)c(=O)n(-c2ccccc2)n1C,32µM*,?,1%,i
Cc1noc(-c2ccccc2OCC(=O)Nc2ccccc2[N+](=O)[O-])n1,20µM*,i,.,i
COc1ccc(C=CC(=O)c2ccc(OC)c(OC)c2O)cc1OC,13µM*,i,?,i
COc1ccc(-c2nnc(-c3cccnc3)o2)cc1,22µM*,i,-17%,i
CCOc1ccccc1NS(=O)(=O)c1ccc(Br)s1,-18%,i,14µM*,i
Cc1nc2ccc(S(=O)(=O)NCC(=O)N(C)Cc3ccccc3Cl)cc2s1,.,i,.,.
CCOc1ncccc1C(=O)Nc1ccc(F)cc1,-1%,i,-24%,i
CC(=O)CC[C@H]1CC[C@]2(CCCN(S(=O)(=O)c3ccccc3)C2)O1,.,i,.,.
CC(C)(C)OC(=O)N1CCC(CC2CC(c3ccccc3)=NO2)(C(=O)O)CC1 (stereo not given),22µM*,i,11%,i
COc1ccc(CC(=O)c2ccc(O)cc2O)cc1,13µM*,i,-4%,i
Cc1ccc(CS(=O)(=O)c2ncc(Cl)c(C(=O)Nc3nnc(C(C)C)s3)n2)cc1,14µM*,i,20%,i
COc1ccc(N(CC(=O)Nc2cc(C)on2)S(=O)(=O)c2ccc(Cl)cc2)cc1,17%,i,1%,i
FC(F)(F)C(F)(F)C(F)(F)c1nc2ccccc2[nH]1,.,.,3%,.
O=C(N/N=C/c1c(O)ccc2ccccc12)C(=O)N1CCCC1,2%,i,22µM*,?
CCc1cccc2sc(N3CCN(C(=O)c4cc5ccccc5cc4OC)CC3)nc12,11%,i,.,i
CCOc1cc(/C=C2\COc3ccccc3C2=O)cc(Br)c1OCC(=O)N(C)C,22µM*,?,?,i
N.N.N.N.N.N.N.N.N.N.N.N.N.N.O.O.[Ru+4].[Ru+5].[Ru+5],.,.,-69%,.
COc1cccc(NC(=O)CSc2nc(=O)[nH]c3c2CCCC3)c1,16%,i,.,i
COc1ccc(CN2C(=O)c3cccnc3C2=O)cc1S(=O)(=O)N1CC(C)CC(C)C1 (stereo not given),16%,i,-15%,i
Cc1nnc(NC(=O)c2nc(SCc3ccccc3F)ncc2Cl)s1,16µM*,?,.,i
O=C(C[n+]1cc(-c2ccccc2)n2c1CCC2)Nc1nc(-c2ccccc2)cs1,16%,.,1%,i
Fc1ccc(-c2n[nH]c(=S)n2N=Cc2cccc(OCc3ccccc3)c2)cc1,.,i,.,.
Cc1ccc(CC(=O)NCc2nc(-c3cccc(C)c3)no2)cc1,18µM*,i,.,i
SMILES,TDP43 rescue,FUS suppressor,aSyn rescue,Abeta rescue
CCCC(=O)N1CCN(c2nc3ccc(CC)cc3s2)CC1,?,i,3%,i
O=C1C=C(c2ccc3c(c2)OCO3)C[C@@H](c2ccc(F)cc2)C1,?,i,2%,i
CN1c2ccc(C#CC3CC3)cc2[C@@H]2[C@@H](CCN2C(=O)C2CCOCC2)[C@H]1CO,.,i,.,.
O=C1CCC[C@H]2C[C@H](NCc3ccc(F)cc3F)CC[C@]23CCCN13,.,i,.,.
CC(=O)c1sc(NC(=O)c2ccc(Br)o2)nc1C,11µM*,i,-2%,i
N#Cc1ccccc1NC(=O)COC(=O)c1cccs1,10µM*,i,-7%,i
CCC(=O)N1CCc2cc(Br)c(S(=O)(=O)NCCCN(CC)Cc3ccccc3)cc21,.,i,.,.
CC(C)N(C(=O)[C@H]1CC(CC(=O)NCCC2=CCCCC2)C(=O)N2CCc3c([nH]c4ccccc34)[C@]12C)C(C)C (stereo not given in full),35µM*,?,?,i
CCOC(=O)C1CCN(C(=O)c2cc3ccc(OC)cc3[nH]2)CC1,26%,i,-3%,i
